Source: PubChem BioAssay
This is a sample that favours compounds with a hit; in the whole collection about 8.3% have one here.
HCV inhibitor = HCV inhibition; Potency, µM (highest dose often 41.8 µM), actives largely listed as inhibitors; Huh7.5.1 HCVcc-Cre infection, luciferase reporter, 44 h; 340,000 compounds, 3.4% hits
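Compounds are dispensed onto cells plated 4 h earlier at 1,000 per well, with HCVcc-Cre virus (about 0.5 moi) added next. Following 44 h of culture, luminescent signal is measured for 15 sec after 15 min with substrate at room temperature.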
Giardia FBPA inh = Giardia lamblia aldolase inhibition; A8B2U2; purified Giardia FBPA; Potency, µM (top dose mostly 59.6 µM), hits mostly inhibitors; 290,000 compounds, 0.71% hits; AID 2451; further: nearly all actives have a fitted effect of over 55% in size
Target sequence (A8B2U2 whole entry, looked up): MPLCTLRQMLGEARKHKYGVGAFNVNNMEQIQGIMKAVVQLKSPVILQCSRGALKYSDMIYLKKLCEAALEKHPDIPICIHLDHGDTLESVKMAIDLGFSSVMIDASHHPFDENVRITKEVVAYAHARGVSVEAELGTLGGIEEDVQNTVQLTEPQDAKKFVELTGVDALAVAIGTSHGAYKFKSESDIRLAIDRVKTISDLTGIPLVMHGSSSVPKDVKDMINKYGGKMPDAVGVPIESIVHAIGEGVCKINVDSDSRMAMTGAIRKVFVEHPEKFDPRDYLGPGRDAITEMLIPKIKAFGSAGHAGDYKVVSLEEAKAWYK
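Giardia FBPA (40 nM reagent) was preincubated 10 min at RT with compound (up to 57.5 uM final), then substrate plus GAPDH/TPI/NAD/arsenate coupling system with diaphorase/resazurin was added; resorufin fluorescence (525/598 nm) was read after 20 min.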
Marburg entry inh = blocks Marburg virus binding to or entry into cells. Marburg virus pseudotyped entry inhibition, cell reporter. Potency, µM (highest dose often 37.8 µM), most hits filed as inhibitors. 300,000 compounds, 1.8% hits. AID 540276; calls by dose curve; tested in HEK293 cells
FMDV antiviral = foot and mouth disease virus antiviral activity | Potency, µM (series often up to 57.9 µM), actives largely listed as inhibitors | 410,000 compounds, 1.2% hits | FMDV antiviral cell-based qHTS | AID 1159524; calls by dose curve; tested in HEK293T cells; further: read-out not given here; nearly all actives have a fitted effect of over 45% in size
HCMV inh = inhibitors of human cytomegalovirus; HFF cells, HCMV-luciferase reporter, 72 h; active compounds read low; activity change, negative = inhibition, % at 57.5 µM; 410,000 compounds, 4.5% hits; AID 1259415; in the data active means activity change below about -60%; inconclusive means no clear call, values can overlap the other calls; inactive means above about -39%
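Two compound doses tested in HFFs infected with HCMV-luciferase, MOI 1 PFU/cell, 72 h at 37C. Lysate luminescence read with OneGlo; data normalized against buffer-only and 10uM Salinomycin inhibitor controls.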
LASV entry inh = inhibitors of Lassa virus binding or cell entry. Potency, µM (top dose mostly 37.9 µM), actives largely listed as inhibitors. 300,000 compounds, 1.2% hits. Lassa virus pseudotype entry inhibition, cell reporter; calls by dose curve; tested in HEK293 cells; further: nearly all actives have a fitted effect of over 50% in size
Large screens that a line does not name were inactive. Unless noted, the call rests on the fitted dose curve; in most records, active means well fitted curve in the direction sought with a large enough effect; inconclusive means small, poorly fitted or top-dose-only effect, or another doubt; inactive means no such curve, though single readings can be large; an effect the other way counts as inactive or inconclusive.

COc1cccc(S(=O)(=O)Nc2ccc(C(=O)Nc3ccncc3)cc2)c1	Marburg entry inh inconclusive, LASV entry inh inconclusive
Cc1cc(=O)n(CC(=O)N2CCN(c3ccccc3F)CC2)c2c1c(C)nn2C	FMDV antiviral inconclusive, HCMV inh -60 (no result: HCV inhibitor, Giardia FBPA inh, Marburg entry inh)
Cc1cc(-c2sccc2Br)nc(-n2cccc2)n1	HCV inhibitor 13µM
Cn1nc(CC(=O)NCc2ccc(F)cc2)c2ccccc2c1=O	HCV inhibitor 11.2µM, FMDV antiviral inconclusive, HCMV inh inconclusive (no result: Marburg entry inh, LASV entry inh)
C[C@@H]1C=CCC(=O)N[C@@H](c2ccc3ccccc3c2)[C@H](C)C=CCC(=O)N[C@@H]1c1ccc2ccccc2c1	Marburg entry inh 2.66µM (no result: HCV inhibitor, Giardia FBPA inh, FMDV antiviral, HCMV inh, LASV entry inh)
O=C(CCN1C(=O)C2CCCCC2C1=O)Nc1nc2c(F)cc(F)cc2s1 (stereo not drawn)	none (no result: Giardia FBPA inh, Marburg entry inh, LASV entry inh)
CC1(C)N=C(N)N=C(N)N1c1cccc(C#N)c1	HCV inhibitor inconclusive, Marburg entry inh inconclusive, HCMV inh -76.6, LASV entry inh 2.51µM (no result: Giardia FBPA inh)
CC(C)Nc1cc(N2CCN(C3CCCCC3)CC2)c2noc3c2c1C(=O)c1ccccc1-3	none (no result: HCV inhibitor, Giardia FBPA inh)
COc1ccc2c3c(n(C)c2c1)[C@H](CO)N(C(C)=O)CC31CCN(C(=O)C2CCOCC2)CC1	none (no result: HCV inhibitor, Giardia FBPA inh, Marburg entry inh, FMDV antiviral, LASV entry inh)
Cc1ccsc1-c1ccnc(-n2cccc2)n1	none
C[C@H](CO)N1C[C@H](C)[C@@H](CN(C)CC2CC2)Oc2c(NS(=O)(=O)c3ccc(F)cc3)cccc2C1=O	HCV inhibitor inconclusive (no result: Giardia FBPA inh, Marburg entry inh, LASV entry inh)
O=C(Cn1nnc(-c2ccccc2)n1)N/N=C/c1cc([N+](=O)[O-])ccc1O	HCV inhibitor inconclusive, HCMV inh -73
O=[N+]([O-])c1cc(C(F)(F)F)cc([N+](=O)[O-])c1NCCNC(=S)Nc1ccc(Cl)c(Cl)c1	HCV inhibitor inconclusive, Marburg entry inh inconclusive, HCMV inh -93, LASV entry inh inconclusive
CCCN1C(=O)C(Cc2nc3ccccc3c(=O)n2-c2ccc(OC)cc2)c2cc(C)ccc21 (stereo not drawn)	none (no result: HCV inhibitor, Giardia FBPA inh)
Cc1ccc(S(=O)(=O)N2C[C@@H]3CCCC[C@@H]3[C@@H](C)[C@H]2c2cn(Cc3ccccc3)c3ncccc23)cc1	HCV inhibitor inconclusive, HCMV inh -86 (no result: Giardia FBPA inh, Marburg entry inh, LASV entry inh)
CN1[C@@H]2CC(OC(=O)[C@H](CO)c3ccccc3)C[C@@H]1[C@H]1O[C@H]12 (stereo partly drawn)	none (no result: HCV inhibitor, Marburg entry inh, HCMV inh, LASV entry inh)
O=C1c2cccc(OCc3ccc(F)cc3)c2CCN1Cc1ccccc1	HCV inhibitor inconclusive, Marburg entry inh inconclusive, FMDV antiviral inconclusive, LASV entry inh inconclusive
COc1ccc(/C=C/C(=O)Nc2ccccc2C(=O)O)cc1OC	Marburg entry inh 1.5µM, HCMV inh -81, LASV entry inh 1.3µM
COc1ccc(Cc2nnc(-c3ccccc3)o2)cc1	none
Cc1ccc(Sc2nnc(Cc3ccccc3)c3ccccc23)cc1	Marburg entry inh inconclusive, FMDV antiviral inconclusive, HCMV inh -88
O=S(=O)(c1ccc(Cl)cc1)c1snnc1-c1ccccc1	HCV inhibitor 12.6µM, Marburg entry inh 15.8µM, FMDV antiviral 10µM, HCMV inh -103.9, LASV entry inh inconclusive
CC1CN(C(=O)CCC(=O)Nc2cc(F)ccc2F)c2ccccc2S1 (stereo not drawn)	HCMV inh -78 (no result: HCV inhibitor, Giardia FBPA inh, Marburg entry inh)
COc1ccccc1Nc1nc(N)nc(CSc2ncccn2)n1	none
CCCCCCCn1ccc(=N)cc1	HCV inhibitor 0.56µM, Marburg entry inh inconclusive, FMDV antiviral inconclusive, HCMV inh -91, LASV entry inh inconclusive
Nc1ccc(N(CCO)CCO)cc1	Giardia FBPA inh 5µM (no result: LASV entry inh)
O=C(Nc1ccc(F)cc1)c1cccnc1Oc1ccccc1	none
CC/C=C\CC[C@H](OC(=O)c1ccc(Br)cc1)C1=CCCCC1=O	Marburg entry inh inconclusive (no result: HCV inhibitor, FMDV antiviral, HCMV inh, LASV entry inh)
COc1cccc(CNc2ncnc3sc(C(=O)N4CCOCC4)c(C)c23)c1OC	none (no result: HCV inhibitor, Giardia FBPA inh, Marburg entry inh, HCMV inh, LASV entry inh)
COCC1CCN(C(=O)c2cc(COc3ccc(F)cc3Cl)on2)C1 (stereo not drawn)	none (no result: HCV inhibitor, Giardia FBPA inh, Marburg entry inh, LASV entry inh)
CCc1cc2c(N3CCN(C)CC3)ncnc2s1	none
CC1(CCc2ccc3c(c2)OCO3)NCCc2c1[nH]c1ccccc21 (stereo not drawn)	HCV inhibitor 11µM, HCMV inh -87 (no result: Marburg entry inh, LASV entry inh)
C[C@@H]1CC[C@@]2(OC1)OC1CC3C4CC=C5CC(O)CCC5(C)C4CCC3(C)C1[C@@H]2C (stereo partly drawn)	none (no result: HCV inhibitor, Marburg entry inh, HCMV inh, LASV entry inh)
CC(=O)N1CCc2c(sc3c2c(=O)n(CCc2ccccc2)c(=O)n3Cc2ccccc2C)C1	Marburg entry inh inconclusive, FMDV antiviral inconclusive (no result: HCV inhibitor, Giardia FBPA inh, LASV entry inh)
